Assays:
Conditions in all cases: treatment time: 24 h
A549-ACTB-RAB5A [1] = assay: lowest phenotypically active concentration; higher = less potent
How it was run: (§1)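 After 24 h at 0.3, 1, 3 or 9 µM, with four wells per treatment, fifteen gene-edited A549, HepG2 and WPMY1 reporter lines carrying BFP, GFP and RFP/FusionRed were imaged live. Each well's live-cell features were expressed relative to solvent control wells. Deviation required ≥3 of 4 wells past the 95th percentile of control Euclidean distances, and reproducibility a median replicate Pearson correlation over the 95th percentile of non-replicates. Phenotypic activity rested on both.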

A549-CANX-COX4 [2] = assay: as above
How it was run: as §1

A549-GM130-SQSTM1 [3] = assay: as above
How it was run: as §1

A549-TP53BP1-CLTA [4] = assay: as above
How it was run: as §1

A549-TUBA1B-RELA [5] = assay: as above
How it was run: as §1

HepG2-TP53BP1-CLTA [6] = assay: as above
How it was run: as §1

A549-ACTB-RAB5A [7] = assay: phenotypically active (imaging signature differs from DMSO and reproducible) at any of 0.3-9 uM (binary (1 = active, 0 = inactive)); higher = active
How it was run: as §1

A549-CANX-COX4 [8] = assay: as above
How it was run: as §1

A549-GM130-SQSTM1 [9] = assay: as above
How it was run: as §1

A549-TP53BP1-CLTA [10] = assay: as above
How it was run: as §1

A549-TUBA1B-RELA [11] = assay: as above
How it was run: as §1

HepG2-ACTB-RAB5A = assay: as above
How it was run: as §1

HepG2-CANX-COX4 = assay: as above
How it was run: as §1

HepG2-GM130-SQSTM1 = assay: as above
How it was run: as §1

HepG2-TP53BP1-CLTA [12] = assay: as above
How it was run: as §1

HepG2-TUBA1B-RELA = assay: as above
How it was run: as §1

WPMY1-CANX-COX4 = assay: as above
How it was run: as §1

WPMY1-GM130-SQSTM1 = assay: as above
How it was run: as §1

WPMY1-TP53BP1-CLTA = assay: as above
How it was run: as §1

WPMY1-TUBA1B-RELA = assay: as above
How it was run: as §1

Compound | lowest phenotypically active concentration (A549-ACTB-RAB5A [1]) [µM] | lowest phenotypically active concentration (A549-CANX-COX4 [2]) [µM] | lowest phenotypically active concentration (A549-GM130-SQSTM1 [3]) [µM] | lowest phenotypically active concentration (A549-TP53BP1-CLTA [4]) [µM] | lowest phenotypically active concentration (A549-TUBA1B-RELA [5]) [µM] | lowest phenotypically active concentration (HepG2-TP53BP1-CLTA [6]) [µM] | phenotypically active (A549-ACTB-RAB5A [7]) | phenotypically active (A549-CANX-COX4 [8]) | phenotypically active (A549-GM130-SQSTM1 [9]) | phenotypically active (A549-TP53BP1-CLTA [10]) | phenotypically active (A549-TUBA1B-RELA [11]) | phenotypically active (HepG2-ACTB-RAB5A) | phenotypically active (HepG2-CANX-COX4) | phenotypically active (HepG2-GM130-SQSTM1) | phenotypically active (HepG2-TP53BP1-CLTA [12]) | phenotypically active (HepG2-TUBA1B-RELA) | phenotypically active (WPMY1-CANX-COX4) | phenotypically active (WPMY1-GM130-SQSTM1) | phenotypically active (WPMY1-TP53BP1-CLTA) | phenotypically active (WPMY1-TUBA1B-RELA)
CC(C)(C)Nc1nc(Nc2ccc(C(N)=O)cc2)cc(N)c1C#N | 3 | 3 | 3 | 3 | 3 | 3 | 1 (active) | 1 (active) | 1 (active) | 1 (active) | 1 (active) | 1 (active) | 1 (active) | 1 (active) | 1 (active) | 1 (active) | 1 (active) | 1 (active) | 1 (active) | 1 (active)
CCOC(=O)CCNc1cc(N2CCc3ccccc3CC2)nc(-c2ccccn2)n1 | 3 | 9 | 9 | 3 | 3 | 3 | 1 (active) | 1 (active) | 1 (active) | 1 (active) | 1 (active) | 1 (active) | 1 (active) | 1 (active) | 1 (active) | 1 (active) | 1 (active) | 1 (active) | 1 (active) | 1 (active)
C[C@H]1COCCN1c1cc(C2(S(=O)(=O)C3CC3)CC2)nc(-c2ccc(NC(=S)NCCO)cc2)n1 | ≤ 0.3 | ≤ 0.3 | ≤ 0.3 | ≤ 0.3 | ≤ 0.3 | ≤ 0.3 | 1 (active) | 1 (active) | 1 (active) | 1 (active) | 1 (active) | 1 (active) | 1 (active) | 1 (active) | 1 (active) | 1 (active) | 1 (active) | 1 (active) | 1 (active) | 1 (active)
CCc1cccc(CC)c1NC(=O)N1Cc2[nH]nc(NC(=O)c3ccc(N4CCN(C)CC4)cc3)c2C1 | ≤ 0.3 | 3 | 1 | 3 | 1 | ≤ 0.3 | 1 (active) | 1 (active) | 1 (active) | 1 (active) | 1 (active) | 1 (active) | 1 (active) | 1 (active) | 1 (active) | 1 (active) | 1 (active) | 1 (active) | 1 (active) | 1 (active)
COc1cc(N2CCC(N3CCN(C)CC3)CC2)ccc1Nc1ncnc(Nc2ccccc2S(=O)(=O)C(C)C)n1 | 3 | 9 | 3 | 9 | 9 | 9 | 1 (active) | 1 (active) | 1 (active) | 1 (active) | 1 (active) | 1 (active) | 1 (active) | 1 (active) | 1 (active) | 1 (active) | 1 (active) | 1 (active) | 1 (active) | 1 (active)
COc1cc(Br)c(Nc2nc(-c3c(C)nc4ncccn34)cs2)c(Br)c1 | 1 | 1 | 1 | 1 | 1 | 1 | 1 (active) | 1 (active) | 1 (active) | 1 (active) | 1 (active) | 1 (active) | 1 (active) | 1 (active) | 1 (active) | 1 (active) | 1 (active) | 1 (active) | 1 (active) | 1 (active)

Source: the supplement of paper PMC7411054
